This note sets out measurements from PubChem BioAssay AID2685 (National Center for Advancing Translational Sciences (NCATS), 2010).

The structures appear in SMILES notation. About 2,100 (0.66%) of roughly 320,000 compounds were called active. About 53% were inconclusive and are not listed. Calls come from the whole dose curve; as a rule, active = well fitted inhibition curve with a large enough effect in the signal ratio, with a control signal flat (not every such curve was filed as active); inconclusive = small, poorly fitted or top-dose-only effect, or effect the other way, or a change in a side signal; inactive = flat fitted curve, though single readings scatter; the % refers to the signal ratio. The full list was thinned out, with actives kept by preference.
Potency is the fitted concentration of half-maximal effect.

The nature of the test: qHTS Assay for Lipid Storage Modulators in Drosophila S3 Cells.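 For cell number change: cells counted by Cell Tracker Red CMTPX staining in the red channel.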 For lipid storage change, negative = inhibition: % is set by controls: 0 for no effect and ±100 for the full control effect. To be noted: BODIPY lipid droplet fluorescence, 18-24 h, cells fed with added oleic acid; cell number change: measured here: cell count max response; series mostly up to 46.1 µM; lipid storage change, negative = inhibition: at the top concentration. In short, it runs like this:
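Drosophila S3 cells loaded with oleic acid (400 uM, as added) and compounds at several concentrations; lipid droplets imaged by 488-nm laser-scanning cytometry, 500–530 nm intensity and object ratio to cell channel. Percent activity normalized to 20 uM Triacsin C.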
Background: Quantitative high-throughput screening tests each substance at several concentrations.
Regarding `CC(=O)/C(=N/Nc1ccc(Br)cc1)Sc1cccc2cccnc12`, the “lipid storage change, negative = inhibition” value is -13% (inactive) and the cell number change is -2.71%. Take `O=C(Nc1cccc(C(=O)Nc2cccc(Br)c2)c1)c1ccccc1`: the Potency is 5.8 µM (active) and the cell number change was 0.351%.

On to `Cc1ccc(S(=O)(=O)NCc2ccccc2)cc1C(=O)N1CCCCCCC1`, for which the “lipid storage change, negative = inhibition” value was -14.6% (inactive) and the cell number change was -10.2%. For `CCOC(=O)C1=C(C)N=C2SCCC(=O)N2C1c1cccs1` (stereo not drawn) the same measures were 9.97% (inactive) and -2.29%. On to `CC(Oc1ccc(-c2nnco2)cc1)C(=O)N1CCOCC1` (stereo not drawn), for which the “lipid storage change, negative = inhibition” value is 2.05% (inactive) and the cell number change is 6.36%. Regarding `CCNC(=S)N1CCN=C1Nc1nc(C)cc(C)n1`, the “lipid storage change, negative = inhibition” value is -14.2% (inactive) and the cell number change stood at 8.32%. For `O=C(CSc1ncnc2ccccc12)Nc1cccc(S(=O)(=O)N2CCOCC2)c1`, the call was inactive. As to `CCN1C(=O)[C@@H]2[C@@H](c3ccc(-c4ccc(F)cc4)cc3)N3CCC[C@@]3(C(=O)OC)[C@@H]2C1=O`, the “lipid storage change, negative = inhibition” value is 6.74% (inactive) and the cell number change is -18.3%.

Regarding `Cc1ccc(-n2c(N)cc(=O)nc2SCC(=O)NC2CCCCC2)cc1C`, the “lipid storage change, negative = inhibition” value was 4.5% (inactive) and the cell number change was determined as -3.12%. In the case of `C/C(=N/NS(=O)(=O)c1cccc([N+](=O)[O-])c1)c1c[nH]c2ccccc12`, the “lipid storage change, negative = inhibition” value is 1.43% (inactive). Consider `CNC(=O)CN(C)S(=O)(=O)c1ccc(F)cc1`, for which the Potency is 20.6 µM (active).

Regarding `O=C(O)C1CCCCC1C(=O)NCCCc1ccccc1` (stereo not drawn), the “lipid storage change, negative = inhibition” value is -24.2% (inactive) and the cell number change came out at -1.96%.

In the case of `Cc1ccc(NC(=O)c2ccccc2NS(=O)(=O)c2ccc(Cl)s2)cc1S(=O)(=O)N1CCOCC1`, the “lipid storage change, negative = inhibition” value is 9.85% (inactive) and the cell number change amounted to 11.6%. For `COc1ccccc1NS(=O)(=O)c1ccc2c(c1)CCN2C(=O)CCC(=O)O` the same measures were 11.3% (inactive) and 0.926%. The like results for `COc1ccc(S(=O)(=O)N(CC(=O)NCCC(C)C)c2ccccc2)cc1OC` were, in that order, -27.8% (inactive) and -21.6%. The like results for `Cc1ccccc1OCC1CNC(=O)O1` (stereo not drawn) were, in that order, 1.82% (inactive) and 6.67%.

As to `CC(NC(=O)NCCCC(=O)O)(C(F)(F)F)C(F)(F)F`, the Potency is 29.1 µM (active) and the cell number change was -5.28%. Regarding `CC(C)N(C(=S)Nc1cccc(C(F)(F)F)c1)C(C)c1ccccn1` (stereo not drawn), the “lipid storage change, negative = inhibition” value is 0.651% (inactive).

With `CC(C)(C)c1ccc(Cn2nnc3c(=O)[nH]c(C4CCN(C(=O)c5ccco5)CC4)nc32)cc1`, the Potency is 20.6 µM (active) and the cell number change is -8.06%. For `O=C(O)c1ccccc1C(=O)N1CCN(c2ccccc2)CC1`, the “lipid storage change, negative = inhibition” value was -1.29% (inactive) and the cell number change was found to be 0.845%. For the compound `O=C(c1ccc(-c2ccccc2)cc1)N1CCN(Cc2ccccn2)CC1`, the “lipid storage change, negative = inhibition” value was 4.01% (inactive) and the cell number change was -0.729%. As for `CCN(C(=O)COC(=O)/C=C/c1ccc(OC(F)F)c(OC)c1)C1CCS(=O)(=O)C1` (stereo not drawn), the “lipid storage change, negative = inhibition” value is 3.68% (inactive) and the cell number change came out at 4.02%. For `CCCCCC(=O)Nc1cc(S(=O)(=O)N2CCCCC2)ccc1N1CCOCC1` the same measures were -20.9% (inactive) and -1.56%.

As for `CN(c1ccc(C(=O)N2CCN(c3ccc(F)cc3)CC2)cc1)S(C)(=O)=O`, the compound was called inactive.

With `O=C1C2C(C(=O)N1CCc1ccccc1)C1C=CC2C12CC2` (stereo not drawn), the Potency was 23.1 µM (active) and the cell number change is -11.6%. In the case of `CCOc1ccc(OCc2ccc(C(=O)Nc3ccc(Cl)cn3)o2)cc1`, the compound was classed as inactive and the cell number change is 16.1%. As to `COc1cc(CNC2CCCCCCC2)cc(Cl)c1OCC(N)=O`, the call was inactive and the cell number change is 6.3%.

As to `COc1ccc(OCCC(=O)OCC(=O)Nc2ccc(S(=O)(=O)N3CCOCC3)cc2)cc1`, the “lipid storage change, negative = inhibition” value is -12.5% (inactive) and the cell number change was -18.9%. For `CN1CCN(S(=O)(=O)c2ccc(NC(=O)c3ccc(Br)s3)cc2)CC1`, the “lipid storage change, negative = inhibition” value is 18.6% (inactive) and the cell number change was found to be -9.91%. Turning to `Cc1[nH]n(-c2ccccc2)c(=O)c1N=Nc1ccc(Cl)cc1`, the Potency was 9.2 µM (active) and the cell number change was -10.2%.

`CCOc1ccc(NC(=O)CCC(=O)n2nc(C)cc2C)cc1`: the “lipid storage change, negative = inhibition” value is -4.91% (inactive) and the cell number change was 1.15%. For `COc1ccc(NC(=O)CN(c2ccc([N+](=O)[O-])cc2)S(=O)(=O)c2ccccc2)c(OC)c1` the same measures were 5.04% (inactive) and -1.88%.

With `O=C(O)c1ccccc1-c1ccccc1C(=O)Nc1cccc(-c2nc3ccccc3o2)c1`, the “lipid storage change, negative = inhibition” value is 4.74% (inactive) and the cell number change is 14.5%.

For the compound `COc1ccc(S(=O)(=O)N(C)CC(=O)N2CCC(C(N)=O)CC2)cc1`, the Potency is 14.6 µM (active) and the cell number change is -9.84%. In the case of `O=C(CSc1nnnn1-c1ccc2c(c1)OCCO2)N1CCN(C(=O)c2ccco2)CC1`, the “lipid storage change, negative = inhibition” value is 1.65% (inactive) and the cell number change was -0.608%. Regarding `CCN(CC)CCn1c2ccccc2c2nc3ccc([N+](=O)[O-])cc3cc21`, the “lipid storage change, negative = inhibition” value was 14.4% (inactive) and the cell number change worked out at 8.11%. The like results for `CSc1nc(-c2ccc(C)cc2)nc(C(Cl)Cl)n1` were, in that order, 7.05% (inactive) and 10.6%. As for `Cc1ccc(N(CC(O)CN(C)C)S(=O)(=O)c2ccccc2)cc1` (stereo not drawn), the Potency is 5.17 µM (active) and the cell number change is 1.33%. Take `O=[N+]([O-])c1cc2c(cc1Br)CCN2`: the “lipid storage change, negative = inhibition” value is 21.7% (inactive) and the cell number change was -0.505%. For `CC1CCN(CCCNC(=O)C2CCN(S(=O)(=O)N3CCC4(CC3)OCCO4)CC2)CC1` the same measures were -18.8% (inactive) and 1.22%. As for `Cc1onc(-c2ccccc2Cl)c1C(=O)N1CCN(C=O)CC1`, the “lipid storage change, negative = inhibition” value is -12.5% (inactive).

As to `Clc1ccc(N2CCN(Cc3ccco3)CC2)cc1`, the outcome was inactive and the cell number change is 9.59%. Regarding `CCOc1c2c(nc3ccc(Cl)cc13)CCC2`, the “lipid storage change, negative = inhibition” value is 6.62% (inactive) and the cell number change is 8.32%. The like results for `COc1ccc2c(C)cc(N3CCCCCC3)nc2c1` were, in that order, 28.5% (inactive) and 23.5%.

Turning to `CCN(C(=O)COC(=O)c1cc(=O)c2ccccc2o1)c1c(N)n(Cc2ccccc2)c(=O)[nH]c1=O`, the “lipid storage change, negative = inhibition” value is -18.7% (inactive). As for `CCOc1ccc(NC(=O)CCN2CCCCC2)cc1`, the “lipid storage change, negative = inhibition” value is -2.95% (inactive) and the cell number change came to 9.23%. Turning to `COc1cc(OC)c(/C=N/NC(=O)Cn2nc([N+](=O)[O-])cc2C)c(OC)c1`, the “lipid storage change, negative = inhibition” value is 8.36% (inactive). `O=C(O)C1CC1C(=O)N1CCN(c2ccc(Cl)c(Cl)c2)CC1` (stereo not drawn): the “lipid storage change, negative = inhibition” value was 3.52% (inactive) and the cell number change is 16.3%.
